# mut p53 react: restores mutant p53 pathway signaling in SW480 cells; SW480 PUMA-promoter luciferase, p53 mutant reactivation; activation, % at 9.98 µM; hit rate 1.5% among 28,000; AID 624151; in the data active = activation above about 52%
# NFkB SMM: NF-kappa-B p105 (human) binding; AID 624139; P19838; calls only; hit rate 1.3% among 17,000; Small molecule microarray, anti-His fluorescence binding;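 active = spot fluorescence over background significantly raised, with a chance value under 7% in all four replicate spots of the compound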;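 also: probe protein is his-tagged human p50 processed subunit at 1 µg/ml; raw spot fluorescence signals with no normalization applied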
# mut p53 SMM: mutant p53 (human) binding. small molecule microarray binding, anti-GST fluorescence. hit rate 0.4% among 17,000. calls only;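 active = compounds whose four printed spots each glow above background more than chance allows, each with a p-value under 7%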
# Myc binder: c-Myc (human) binding. small molecule microarray, His-c-Myc binding, anti-His fluorescence. calls only. hit rate 1.5% among 17,000. AID 624141;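 active = spot fluorescence over background with P-value below 7% in all four replicate spots, showing protein binding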;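 also: score is binary with 100 for all four spots passing and 0 otherwise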
# STAT3 SMM: binders of human STAT3; Small molecule microarray, His-STAT3 binding, anti-His fluorescence; calls only; hit rate 0.2% among 17,000;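 active = compounds whose four printed spots each show fluorescence over background unusually high for their array block, chance value under 7%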
# Target sequence (P40763 whole entry, looked up): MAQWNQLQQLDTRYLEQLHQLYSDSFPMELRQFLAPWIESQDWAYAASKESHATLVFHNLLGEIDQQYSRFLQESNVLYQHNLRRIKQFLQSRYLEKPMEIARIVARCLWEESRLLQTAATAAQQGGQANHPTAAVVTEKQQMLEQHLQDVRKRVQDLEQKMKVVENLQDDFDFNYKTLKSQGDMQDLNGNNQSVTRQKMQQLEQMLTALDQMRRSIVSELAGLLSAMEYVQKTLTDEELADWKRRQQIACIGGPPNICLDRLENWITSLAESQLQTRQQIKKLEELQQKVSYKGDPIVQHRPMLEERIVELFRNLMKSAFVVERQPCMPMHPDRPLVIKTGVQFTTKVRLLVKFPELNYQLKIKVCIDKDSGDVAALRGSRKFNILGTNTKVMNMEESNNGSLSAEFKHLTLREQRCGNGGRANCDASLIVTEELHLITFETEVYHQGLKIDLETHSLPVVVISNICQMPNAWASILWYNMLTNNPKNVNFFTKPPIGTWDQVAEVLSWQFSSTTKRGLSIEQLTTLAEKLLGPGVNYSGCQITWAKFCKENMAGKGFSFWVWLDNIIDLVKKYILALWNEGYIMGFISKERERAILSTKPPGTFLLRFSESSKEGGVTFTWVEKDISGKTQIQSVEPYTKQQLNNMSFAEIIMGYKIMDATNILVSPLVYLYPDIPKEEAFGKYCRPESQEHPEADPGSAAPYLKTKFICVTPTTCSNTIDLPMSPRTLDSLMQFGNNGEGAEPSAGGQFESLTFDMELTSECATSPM
# Starred values were filed as active, the others as inactive; i = inactive; . = no result shown; + = active, no number. The list is not random: actives were taken first. Their share in the collection is about 2.6%.
SMILES,mut p53 react,NFkB SMM,mut p53 SMM,Myc binder,STAT3 SMM
Cc1cccc(-c2nc3cc(NC(=O)COc4ccccc4)ccc3o2)c1,33,.,.,.,.
OC(c1ccccc1)c1nc2ccccc2n1CCOc1ccccc1 (configuration not stated),2,.,.,.,.
Cc1cc([N+](=O)[O-])nn1CC(=O)Nc1cc(Cl)cc(Cl)c1,-7,.,.,.,.
CCc1ccccc1NC(=O)CCC(=O)O,5,.,.,.,.
C[C@@H]1O[C@@H](O[C@H]2[C@H](O[C@H]3CC[C@@]4(C)C(CC[C@]5(C)C4CC=C4C6CC(C)(C)CC[C@]6(C(=O)O[C@@H]6O[C@H](CO[C@@H]7O[C@H](CO)[C@@H](O[C@@H]8O[C@@H](C)[C@H](O)[C@@H](O)[C@H]8O)[C@H](O)[C@H]7O)[C@@H](O)[C@H](O)[C@H]6O)CC[C@]45C)C3(C)C)OC[C@H](O)[C@@H]2O)[C@H](O)[C@H](O)[C@H]1O (some centres not stated),-19,i,i,i,i
C[C@@H]1CN([C@@H](C)CO)C(=O)c2cc(NC(=O)Nc3ccc4c(c3)OCO4)ccc2O[C@@H]1CN(C)CC1CCCCC1,-4,i,i,i,i
C=CC1(C)C=C2CCC3C(C)(C)C(O[C@@H]4O[C@@H](CO)[C@H](O)[C@H]4O)CCC3(C)C2CC1O[C@@H]1O[C@H](C)[C@H](O)[C@H](O)[C@H]1O (some centres not stated),-15,+,i,i,i
Cn1c(SCC(=O)Nc2ccc([N+](=O)[O-])cc2)nc2ccccc21,42,i,i,i,i
C[C@H](CO)N1C[C@H](C)[C@H](CN(C)C(=O)Nc2cccc3ccccc23)Oc2ccc(NC(=O)Nc3cccc4ccccc34)cc2CC1=O,0,i,i,i,i
Cc1noc(C)c1NC(=O)Nc1ccc2c(c1)C(=O)N([C@H](C)CO)C[C@@H](C)[C@@H](CN(C)C(=O)C1CCCCC1)OCCCC[C@H](C)O2,14,i,i,i,i
COc1ccc(C#Cc2ccc3c(c2)[C@]2(C(=O)N3)[C@H](C(=O)N3CCc4cc(OC)c(OC)cc4C3)[C@H]3C(=O)O[C@H](c4ccccc4)[C@H](c4ccccc4)N3[C@@H]2c2ccc(OCCO)cc2)cc1,.,+,i,i,i
COC(=O)CCC(=O)Nc1ccc(C#N)cc1,-6,.,.,.,.
COc1ccc(S(=O)(=O)N(C)C[C@@H]2Oc3ccc(NC(=O)Nc4ccc5c(c4)OCO5)cc3C(=O)N([C@H](C)CO)C[C@@H]2C)cc1,-17,i,i,i,i
COCCNc1ncnc2c1cnn2-c1cccc(C)c1,101*,i,i,i,i
Oc1c(C(Nc2ccccn2)c2cccc(OC3CCCC3)c2)ccc2cccnc12 (configuration not stated),-61,i,i,i,i
O=C(CSc1nnc(-c2ccc(Br)cc2)o1)Nc1ccccc1Cl,75*,.,.,.,.
COc1ccc(S(=O)(=O)Nc2cccc3c2O[C@@H](CN(C)Cc2ccc(C(F)(F)F)cc2)[C@H](C)CN([C@H](C)CO)C3=O)cc1,10,i,i,i,+
COc1ccc(S(=O)(=O)Nc2cccc3c2O[C@H](CN(C)Cc2ccc(C(F)(F)F)cc2)[C@@H](C)CN([C@@H](C)CO)C3=O)cc1,-2,i,i,i,i
COc1ccc(-c2cc(=O)c3c(O)c(OC)c(O)c(OC)c3o2)cc1,58*,i,i,i,i
Nc1cc(=O)[nH]c(SCC(=O)Nc2ccc(F)cc2)n1,-6,.,.,.,.
COC(=O)C(CC#Cc1ccc2c(c1)[C@]1(C(=O)N2)[C@H](c2ccc(OCCO)cc2)N2[C@H](c3ccccc3)[C@H](c3ccccc3)OC(=O)[C@H]2[C@@H]1C(=O)N1CCN(c2ncccn2)CC1)C(=O)OC,.,i,i,i,i
Cc1cccc(-n2c(SCC(=O)Nc3ccc(C)cc3Br)nnc2-c2ccncc2)c1,-2,.,.,.,.
CCOC(=O)C1CCCCN1Cc1cc(OC)ccc1OC (configuration not stated),-15,+,i,+,i
Cc1cc(C(=O)O)ccc1NC(=O)C1CC=CCC1C(=O)O (configuration not stated),2,i,i,i,i
Cc1ccc(N2C(=O)C3C4C=CC(CNC(=S)Nc5ccc(Br)cc5)(O4)C3C2=O)cc1 (configuration not stated),6,.,.,.,.
SMILES,mut p53 react,NFkB SMM,mut p53 SMM,Myc binder,STAT3 SMM
CCOC(=O)c1sc(N2C(=O)C(=O)C(C(=O)c3ccc(OC)c(C)c3)C2c2ccco2)nc1C (configuration not stated),1,.,.,.,.
COC1CC(OC2CCC3(C)C(CCC4(O)C3CC(OC(=O)c3ccccc3)C3(C)C(O)(C(C)=O)CCC43O)C2)OC(C)C1OC1CC(OC)C(OC2OC(C)C(OC3OC(CO)C(O)C(O)C3O)C(OC)C2O)C(C)O1 (configuration not stated),-18,+,i,+,i
O=C1c2cccc3cccc(c23)C(=O)N1CCCSc1n[nH]c(-c2ccc(F)cc2)n1,55*,.,.,.,.
Cc1cccc(-c2nnc(SCC(=O)Nc3ccc(Br)cc3F)o2)c1,80*,.,.,.,.
CC(C)CC(NC(=O)OCC1c2ccccc2-c2ccccc21)C(=O)O (configuration not stated),64*,i,i,i,i
OCc1nc2ccccc2n1CCCOc1ccc(Br)cc1,56*,.,.,.,.
COC(=O)c1c(NC(=O)CN2C(=O)c3ccccc3S2(=O)=O)sc2c1CCCC2,8,i,i,i,i
CC(=O)c1cccc(NC(=O)CN(C)S(=O)(=O)c2ccc(F)cc2)c1,-8,.,.,.,.
C[C@@H]1CCCCO[C@@H](CN(C)C(=O)C2CCCCC2)[C@H](C)CN([C@H](C)CO)C(=O)c2cc(NS(=O)(=O)c3cccs3)ccc2O1,-8,i,i,i,i
COc1ccc(NC(=O)CSc2nnc(N)n2-c2ccccc2)cc1,2,.,.,.,.
C[C@H](CO)N1C[C@H](C)[C@@H](CN(C)CC2CCCCC2)Oc2ccc(NC(=O)Nc3ccc4c(c3)OCO4)cc2C1=O,-5,+,+,+,i
C[C@@H]1CCCCO[C@@H](CN(C)C(=O)CCC(F)(F)F)[C@H](C)CN([C@@H](C)CO)C(=O)c2cc(NS(=O)(=O)c3ccccc3)ccc2O1,-12,+,i,+,i
Cc1sc2ncnc(SCC(=O)C(C)(C)C)c2c1C,60*,.,.,.,.
COc1ccc(CC(=O)n2nc(-c3ccc(Cl)cc3)nc2NCc2ccco2)cc1OC,110*,.,.,.,.
COCC(C)NCc1ccc(OC)c(OC)c1OC (configuration not stated),-8,i,i,+,i
O=C1O[C@H](c2ccccc2)[C@H](c2ccccc2)N2[C@H]1[C@@H](C(=O)N1CCCCCCC1)[C@]1(C(=O)Nc3ccc(C#CC4=CCCCC4)cc31)[C@H]2c1ccccc1OCCO,.,+,+,+,i
C[C@H](CO)N1C[C@H](C)[C@H](CN(C)C(=O)Cc2ccccc2)OCCCC[C@H](C)Oc2ccc(NC(=O)Nc3ccc(F)cc3)cc2C1=O,-29,i,i,i,i
CC(C)OC(=O)CSc1nc2c(cc1C#N)CCCCC2,98*,.,.,.,.
O=C(O)Cn1nnnc1-c1ccc(F)cc1,-4,+,i,+,i
